Bioassay records: PubChem, National Center for Advancing Translational Sciences (NCATS)
RORg inh: inhibitors of mouse ROR gamma transcriptional activity; Potency, µM (doses to about 53.6 µM), for inactives: top-dose activity change, negative = inhibition, most hits filed as inhibitors; hit rate 5.4% among 310,000; P51450; AID 2551; Drosophila S2 Gal4-RORgamma UAS-luciferase reporter, 20 h; note: potency is the fitted concentration of half-maximal effect; nearly all actives have a fitted effect of over 60% in size
Target sequence (P51450 whole entry, looked up, the tested form may be a part): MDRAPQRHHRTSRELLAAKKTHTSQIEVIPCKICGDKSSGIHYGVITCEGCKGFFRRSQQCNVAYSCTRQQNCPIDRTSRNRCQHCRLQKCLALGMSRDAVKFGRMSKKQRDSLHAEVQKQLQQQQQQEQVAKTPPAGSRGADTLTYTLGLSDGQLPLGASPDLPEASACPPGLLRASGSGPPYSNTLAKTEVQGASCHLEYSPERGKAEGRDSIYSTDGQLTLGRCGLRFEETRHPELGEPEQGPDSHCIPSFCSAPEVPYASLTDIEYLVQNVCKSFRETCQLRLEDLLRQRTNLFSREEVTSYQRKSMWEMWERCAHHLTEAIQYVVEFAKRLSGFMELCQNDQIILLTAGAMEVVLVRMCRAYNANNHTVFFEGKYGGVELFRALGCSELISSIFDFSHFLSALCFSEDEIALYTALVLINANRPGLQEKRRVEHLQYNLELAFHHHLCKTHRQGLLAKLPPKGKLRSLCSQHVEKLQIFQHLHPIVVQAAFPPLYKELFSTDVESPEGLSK
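Compounds are pin-transferred onto Drosophila Schneider cells expressing a copper-inducible Gal4–ROR gamma transactivation domain fusion. After 1 hr, copper sulfate is added to 700 uM final; luciferase is read 20 hr later.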
ELG1 repair inh: ELG1-dependent DNA repair inhibition | Potency, µM (top dose mostly 46.1 µM), inactives show top-dose activity change, negative = inhibition, most hits filed as inhibitors | HEK293T ELG1-luciferase reporter, luminescence, 16 h; DNA damage induced by 5-fluorouridine | hit rate 2.3% among 330,000; note: potency is the fitted concentration of half-maximal effect; nearly all actives have a fitted effect of over 55% in size
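Luminescence from the luciferase reporter, measured 30 min after ONE-Glo reagent at room temperature, was the read-out. Beforehand, 2,000 cells per well were exposed for 16 hr at 37 °C to 5-fluorouridine together with compound or vehicle.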
VP16 counter: counter-screen for ROR gamma inhibitors: Gal4-VP16 reporter; Drosophila S2 Gal4-VP16 UAS-luciferase, luminescence, 20 h; AID 2546; Potency, µM (top dose mostly 53.6 µM), for inactives: at the top dose activity, negative = inhibition, usual class: inhibitors; hit rate 3.5% among 310,000;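 note: Gal4-VP16 expression switched on by copper sulfate through the metallothionein promoter; potency is the fitted concentration of half-maximal effect; nearly all actives have a fitted effect of over 50% in size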
FBPA coupling cs: inhibits coupling enzyme system, counter-screen for aldolase hits; hit rate 0.67% among 290,000; coupling enzyme system counterscreen, AmpLite Red fluorescence; activity change, negative = inhibition, % at 58.2 µM, hits read low; in the data active = activity change below about -30%
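Final compound at 57.5 uM, incubated 10 min at RT with coupling enzyme reagent (glyceraldehyde-3-phosphate), then 20 min with substrate and AmpLite Red detection. Fluorescence read at 525/598 nm; tests interference with the coupling assay, not aldolase inhibition.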
TSHR antagonist: human thyrotropin receptor antagonism; P16473; TSHR-expressing cells, TSH-stimulated cAMP HTRF, 2 h; hits give low values; activity change, negative = inhibition, % at 11.5 µM; hit rate 0.2% among 330,000;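 active = activity change below a set negative limit, meaning inhibition stronger than a set level, cut at about -70% in these data; inconclusive = activity change between two set negative limits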
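Freshly harvested TSHR cells receive pin-tooled compound, then EC80 TSH at 4nM final. After 2 hours at 37 deg C, antibody in lysis buffer and cAMP-d2 are added; 30 minutes at ambient temperature precede the HTRF read.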
* = called active by the depositor; ? = inconclusive; . = no result given; [ ] = remark or other dose. Most compounds without a hit are left out; they make up all but 8% or so of the library. Unless noted, calls come from the whole dose curve; as a rule, active = well fitted curve in the direction sought with a large enough effect; inconclusive = small, poorly fitted or top-dose-only effect, or another doubt; inactive = no such curve, though single readings can be large; an effect the other way counts as inactive or inconclusive. % is set by controls: 0 for no effect and ±100 for the full control effect.

SMILES	RORg inh	ELG1 repair inh	VP16 counter	FBPA coupling cs	TSHR antagonist
Cc1sc(NC(=S)NC(=O)c2ccc(C(C)(C)C)cc2)c(C#N)c1C	0.562µM*	?	11.2µM*	1.8	-14.9
CC1CCCN(S(=O)(=O)c2ccc(NC(=O)[C@@H]3CCCN3C(=O)c3cccs3)cc2)C1 (stereo partly specified)	.	2.7%	.	.	8.0
CC(C)=CCCC1=CC[C@H](C(=O)O)[C@H](C(=O)O)C1	2.8%	.	5.7%	8.2	.
CC(C)C[C@H](NC(=O)c1[nH]cnc1C(=O)N[C@@H](C)C(=O)OC(C)(C)C)C(=O)OC(C)(C)C	6.31µM*	?	?	-11.7	3.8
CCNS(=O)(=O)c1ccc(S(=O)(=O)N(Cc2ccccn2)C2CCCCC2)cc1	?	-6.4%	?	0.5	-4.8
COc1ccc(NC(C)=O)cc1S(=O)(=O)N1CCN(Cc2cccs2)CC1	.	0.9%	.	.	5.7
O=C(N/N=C/c1ccc(OCC(=O)N2CCOCC2)cc1)c1ccccc1Cl	5.3%	-2.3%	6.7%	2.8	-0.1
N#C/C(=C\c1cccs1)C(=O)c1ccccc1Cl	?	?	7.94µM*	-0.1	-12.1
Cc1csc(CNC(=O)c2cc(COc3c(C)cccc3C)on2)n1	-1.8%	5.1%	-19.8%	0.5	12.6
COC(=O)C1=C(C(=O)OC)[C@@H]2N(C)c3ccc(OC)cc3[C@@]23C[C@@H](C(=O)OC)N(S(=O)(=O)c2ccc(C)cc2)C3=N1	.	.	.	-0.4	.
CC1(C)CC2(CCO1)C(Nc1ccccc1)=NC(=S)N2c1ccccc1 (stereo unspecified)	25.1%	-17.4%	2.8%	2.2	-9.2
COc1ccc(Br)cc1/C=C/C(=O)Nc1ccc2ccccc2c1	35.6%	-9.3%	-9.2%	-3.5	-16.4
Oc1ccc(NCc2cccc(OCc3ccccc3)c2)cc1	11.2µM*	-8.9%	?	-30.3*	-1.2
CN(CC1CCCO1)S(=O)(=O)c1ccc(C(=O)Nc2nnc(-c3ccccc3)o2)cc1 (stereo unspecified)	0.631µM*	?	0.562µM*	.	14.2
CCc1c(C)sc(NC(=S)N2CC(C)OC(C)C2)c1C(=O)OC (stereo unspecified)	7.08µM*	-6.1%	-15.5%	-3.2	-36.5
CCOC(=O)c1c(NC(=O)CSc2nncs2)sc(C)c1-c1ccccc1	-24.8%	?	0.447µM*	5.7	-7.6
Cc1ccc(OCCCn2c(CO)nc3ccccc32)cc1	25.9%	?	1.3%	0.4	6.2
Cc1cc(Br)ccc1NC(=O)CN1C(=O)C2CC=CCC2C1=O (stereo unspecified)	.	-6.8%	.	.	7.5
COC(=O)c1ccccc1NC(=S)NC(=O)COc1ccc(C(C)C)cc1	11.2µM*	-2.0%	?	-1.6	11.8
COc1ccc2c(c1)OC1=C(C(=O)CCC1)C2C1=C(O)CCCC1=O (stereo unspecified)	11.2µM*	-8.5%	9.8%	-0.1	9.0
Cc1cc(C)nc(N/N=C2/CCCC/C2=C\c2ccccc2)n1	1.41µM*	2.31µM*	10µM*	-0.6	-11.5
COc1ccc(N2CCN(CCNS(=O)(=O)c3ccc(C)cc3)CC2)cc1	3.9%	?	9.7%	-1.6	4.8
CC(C)(C)S(=O)(=O)c1cnc2c(-c3ccc(Cl)cc3)cnn2c1N	2.82µM*	7.9%	-9.9%	-0.9	4.4
O=C(CCCc1nc(-c2ccc(Cl)cc2)no1)NC1CCCCC1	?	?	?	0.3	-15.8
CCC1(c2ccc(Cl)cc2)NC(=O)N(CC(=O)N2CCN(C(=O)c3ccco3)CC2)C1=O (stereo unspecified)	.	?	.	.	29.6
SMILES	RORg inh	ELG1 repair inh	VP16 counter	FBPA coupling cs	TSHR antagonist
O=C(Nc1ccccc1N1CCN(c2ccc(F)cc2)CC1)C12CC3CC(CC(C3)C1)C2	-16.4%	-15.3%	-10.0%	1.7	-3.4
Cc1cc[n+](-c2nc3ccccc3nc2C(=C=[N-])C#N)cc1	-43.7%	4.8%	-9.3%	-40.8*	-2.9
Cc1ccc(NC(=O)NC(=S)NC(=O)c2ccccc2)cc1	2.51µM*	13.9%	?	-1.4	6.9
C/C(=N\NC(=O)C(=O)Nc1ccc(C)c(Cl)c1)c1ccncc1	?	11.7%	?	0.8	15.3
COC(=O)c1cc(OC)c(OC)cc1NC(=O)c1ccco1	3.8%	23.1µM*	-11.2%	3.8	0.7
C=CCN1/C(=C(\C#N)C2=NS(=O)(=O)c3ccccc32)N(C)c2ccccc21	11.2µM*	0.0%	?	-1.0	8.8
